Sampled rows, rich in hits. Any-hit rate of the full collection: about 2.4%.
ASK1 primary: inhibitors of human ASK1 kinase. Q99683. AlphaScreen MKK6 phosphorylation by ASK1, luminescence. inhibition, % at 7.44 µM. 22,000 compounds, 0.99% hits. AID 1159602; in the data active means inhibition above about 35%;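 further: 0% = median of compound wells and 100% = no enzyme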
ULK1 primary: blocks human autophagy kinase ULK1 | O75385 | 30,000 compounds, 1.9% hits | AID 1259251 | AlphaScreen Atg13 phosphorylation by ULK1, luminescence | inhibition, % at 5.96 µM; in the data active means inhibition above about 43%;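 further: 0% = median of compound wells and 100% = no enzyme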
* hit, by the source's call; . = not tested or not shown.

SMILES	ASK1 primary	ULK1 primary
C/C(=N/NC(=O)c1nnn(-c2nonc2N)c1C)c1ccc(Cl)c(Cl)c1	.	0
O=C(Nc1ccc(Nc2nccc(-c3ccc4nc(C5CC5)[nH]c(=O)c4c3)n2)cc1)N1CCCC1	-44	59*
CCCNc1cc(C)nc(NCCN2CCOCC2)n1	-13	-5
OCCNc1nc(NC2CCN(Cc3ccccc3)CC2)nc2c1ncn2C1CCCCC1	3	1
COc1cc(NC(=O)c2cccc(-n3cc(Nc4ncc(F)c(-c5ccccc5)n4)cn3)c2)ccc1N1CCOCC1	7	-5
COc1ccc(C(=O)c2oc3ccc(NC(C)=O)cc3c2C)cc1	.	58*
Cc1cc(N)nc(-c2ccc(C(=O)NC3CC3)cc2)n1	3	56*
COc1ccc(C(=O)Nc2cc(-c3cnn(C)c3)c(Cl)cn2)cc1	5	36
COc1ccc(-c2ccc(Nc3nccc(-c4cc(C#N)cc(N5CCOCC5)c4)n3)cc2)cn1	-2	-4
CCC(C)NC(=O)C(=O)Nc1cccc(Br)c1 (stereo not drawn)	.	-15
CC(C)n1cnc2c(Nc3ccccc3)nc(Nc3ccc(-n4ccnc4)cc3)nc21	0	56*
COc1cc(Nc2nc(Nc3ccc(N4CCOCC4)cc3)ncc2C)cc(OC)c1OC	20	45*
Cc1cnc(Nc2ccc(-n3ccnc3)cc2)nc1Nc1ccccc1	-33	35
N#Cc1sccc1Nc1ccc2c(cnn2-c2cccc(C(=O)NCCN3CCOCC3)c2)c1	5	-37
O=C(O)CCC(=O)Nc1ccc2c(c1)C(=O)OC2	.	8
CNC(=O)c1ccccc1Nc1cc(NC(=O)C(OC)c2ccccc2)ncc1C(F)(F)F (stereo not drawn)	-16	-10
CN(C)CCOC(c1ccccc1)c1ccc(Br)cc1 (stereo not drawn)	.	7
Cn1cc(-c2cccc3cnc(Nc4ccc(-n5cnc(N6CCOCC6)n5)cc4)nc23)cn1	17	15
CC(=O)c1cccc(-c2nc(NCCCN3CCCC3=O)c3ncn(C4CCCCC4)c3n2)c1	-7	-30
CC(=O)Nc1ccc(Nc2nc(Nc3ccncn3)ncc2C)cc1	-2	16
COc1ccc(-c2nc(NCc3cccnc3)c3[nH]cnc3n2)cn1	-15	8
O=C(NCCOc1ccccc1)c1cc(N2CCN(Cc3ccc4c(c3)OCO4)CC2)nc2ccccc12	-3	12
N#Cc1cc(-c2ccnc(Nc3ccc(-c4nnc(C(F)(F)F)o4)cc3)n2)cc(N2CCOCC2)c1	6	2
CC(C)n1cnc2c(NCc3nc4ccccc4[nH]3)nc(Nc3ccc4ncccc4c3)nc21	2	45*
c1cn(-c2ccc(Nc3ncc4ccc(-c5cn[nH]c5)cc4n3)cc2)cn1	25	90*
SMILES	ASK1 primary	ULK1 primary
COc1ccc(CCNC(=O)Cc2cn(-c3ccc(Nc4ccc(-n5ccnc5)cc4)nn3)c3ccccc23)cc1	4	7
c1ccc(CN2CCC(Nc3cc(Nc4ccc(N5CCOCC5)cc4)ncn3)CC2)cc1	-5	8
O=C(NCc1ccccc1)c1ccccc1Nc1ccnc(Nc2ccc(N3CCOCC3)cc2)c1	13	2
CC(=O)c1nc(Nc2ccc(-n3cnc(C)n3)cc2)ncc1Cl	6	34
Cc1cnc(Nc2ccc(-n3ccnc3)cc2)nc1NC1CC1	9	52*
CC(C)n1c(Nc2ccc(-n3ccnc3)cc2)nc2c(NC3CC3)ncnc21	-12	2
Cc1ncn(-c2ccc(Nc3nccc(N4CC(NC(=O)OC(C)(C)C)C4)n3)cc2)n1	-1	-9
COc1ccc(-c2ncc(C)c(Nc3ccc(N4CCOCC4)cc3)n2)cc1	9	4
O=C(c1ccc(Nc2nccc(-c3ccc4nc(C5CC5)[nH]c(=O)c4c3)n2)cc1)N1CCCC1	-71	84*
CCCNc1ccnc(N2CCCC2CO)n1 (stereo not drawn)	-7	-4
CCCC(C)C(=O)Nc1nc2c(s1)CCCC2 (stereo not drawn)	.	-5
CNC(=O)c1ccccc1Nc1cc(NC(=O)Cc2ccc3c(c2)OCO3)ncc1C(F)(F)F	12	55*
CNC(=O)c1ccccc1Nc1cc(Nc2ccc(N3CCS(=O)CC3)cc2OC)ncc1C#N	22	90*
COc1cccc(OCc2nc3ccc(-c4ccnc(N)n4)cc3[nH]2)c1	10	62*
CCC(=N)c1ccc(OC)c2cccc(NC)c12	.	64*
c1ccc(CNc2nc(N3CCC(N4CCOCC4)CC3)nc3c2ncn3-c2ccccc2)cc1	14	1
COc1cc(Nc2nc(Cl)nc3c2ncn3Cc2ccc(C(F)(F)F)cc2)cc(OC)c1OC	-5	-20
CS(=O)(=O)Nc1ccc(-c2ccnc(Nc3ccc(N4CCC(O)CC4)cc3)n2)cc1	-16	75*
c1ccc(Nc2nc(NCCN3CCOCC3)c3ncn(C4CCCCC4)c3n2)cc1	11	-10
c1cc(Nc2ccc(N3CCOCC3)cc2)nc(NCCN2CCOCC2)n1	10	8
CCCNc1nc(N2CCN(c3ccccn3)CC2)nc2c1ncn2C(C)C	15	-4
CCCNC(=O)c1ccnc(NCCCN2CCCC2=O)c1	-36	60*
CC(=O)Nc1ccc(Nc2nc(Nc3ccncn3)nc3c2ncn3C(C)C)cc1	4	55*
CC(=O)Nc1ccc(Nc2nc(Nc3nccc4ccccc34)nc3c2ncn3-c2ccccc2)cc1	11	7
COc1ccc(CC(=O)Nc2cc(Nc3ccccc3-c3ncccn3)c(C(F)(F)F)cn2)cc1	11	5
SMILES	ASK1 primary	ULK1 primary
CC(C)n1cnc2c(Nc3ccc(N4CCOCC4)cc3)nc(Nc3ccc4ncccc4c3)nc21	12	29
N#C/C(=C\c1nn(-c2ccccc2)c(N)c1C#N)c1ccco1	.	45*
O=C(Nc1ccc(N2CCOCC2)cc1)c1cncc(-c2ccc(N3CCOCC3)nc2)c1	10	15
COc1cc2nc(Nc3cccc(N(C)C)c3)nc(NCCOc3ccccc3)c2cc1OC	40*	-32
O=C1CCCN1CCCNc1nc(Nc2ccc(Oc3ccccc3)cc2)c2[nH]cnc2n1	30	-22
O=C(NCCc1ccc(O)cc1)c1csc(Br)n1	-1	9
O=C(OCCO)c1ccccc1O	.	0
Cc1cc(NCc2ccccc2)nc(Nc2ccc(N3CCOCC3)cc2)n1	24	11
Oc1ccc(CCNc2ccnc(Nc3ccc(-n4ccnc4)cc3)n2)cc1	3	2
CC(C)S(=O)(=O)Nc1ccc(-c2ccnc(Nc3ccc(S(N)(=O)=O)cc3)n2)cc1	-9	50*
CCCCC(CC)COC(=O)C(C#N)=C(c1ccccc1)c1ccccc1 (stereo not drawn)	.	-8
CN(C)c1cccc(Nc2nccc(NC3CC3)n2)c1	-1	0
c1cncc(CNc2nc(NC3CC3)c3[nH]cnc3n2)c1	-4	-6
CN(C)CC(=O)Nc1cccc(CNC(=O)Nc2ccc(-c3cn[nH]c3)cc2)c1	12	96*
Cc1ccc(S(=O)(=O)NCc2nc(-c3ccncc3)n[nH]2)cc1	6	6
O=C1CCCN1CCn1cnc2c(NC3CC3)nc(N3CCC(N4CCOCC4)CC3)nc21	-15	-6
COc1ccc(CCNC(=O)c2ccnc(-c3ccc(OC)nc3)c2)cc1	-5	-1
c1cc2c(cc1-c1noc(C3CCNCC3)n1)OCO2	.	1
COc1cc(N2CCOCC2)ccc1Nc1cc(NC(C)(C)c2ccccc2)c(C(F)(F)F)cn1	-13	22
Oc1ccc(CCNc2nc(Nc3cnccn3)nc3c2ncn3C2CCCCC2)cc1	-30	44*

Bioassay records (PubChem BioAssay)
